Most compounds without a hit are left out; they make up all but 6.9% or so of the library.
IL1B secr inh: qHTS for Inhibitors of Inflammasome Signaling: IL-1-beta AlphaLISA Primary Screen; THP-1 LPS/ATP IL-1B secretion, AlphaLISA, 16 h; stronger effect = lower value; activity change, % at 57.5 µM; hit rate 4.7% among 360,000; AID 743279, 2014; in the data active = activity change below about -50%; inconclusive = mostly about -30% to -49%; note: % is set by controls: 0 for no effect and ±100 for the full control effect
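THP-1 cells pretreated 1 hr with compounds (up to 57.5 uM final), then stimulated with LPS (250 ng/mL final) plus ATP (1.25 mM final); secreted IL-1B measured by AlphaLISA after 16 hr, decreased signal indicating inhibition.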
Vif-APOBEC3F blk: qHTS for Inhibitors of Vif-A3F Interactions: qHTS. HeLa A3F-eYFP + Vif (tagged APOBEC3F with the HIV-1 protein that degrades it), YFP fluorescence increase. hit rate 0.2% among 390,000. Potency, µM (titrated, usually from 46.1 µM), for inactives: top-dose activity, negative = active; note: potency is the fitted concentration of half-maximal effect; % of control where 0% means no effect; nearly all actives have a fitted effect of over 65% in size
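HeLa cells stably expressing A3F-eYFP plus Vif, plated and incubated overnight at 37 deg C, then exposed to compounds overnight at 37 deg C. Blocked degradation read as raised yellow fluorescence (Ex 488/Em 500-530).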
Vif-A3G inh: qHTS for Inhibitors of Vif-A3G Interactions: qHTS; DNA dC->dU-editing enzyme APOBEC-3G (Homo sapiens), Q9HC16; HeLa A3G-eYFP + Vif (tagged APOBEC3G with the HIV-1 protein that degrades it), YFP fluorescence, overnight; Potency, µM (top dose mostly 46.1 µM), inactives show at the highest dose activity, negative = active, usual class: inhibitors; hit rate 0.076% among 410,000; note: potency is the fitted concentration of half-maximal effect; % is set by controls: 0 for no effect and ±100 for the full control effect; nearly all actives have a fitted effect of over 60% in size
Target sequence (Q9HC16 whole entry, looked up): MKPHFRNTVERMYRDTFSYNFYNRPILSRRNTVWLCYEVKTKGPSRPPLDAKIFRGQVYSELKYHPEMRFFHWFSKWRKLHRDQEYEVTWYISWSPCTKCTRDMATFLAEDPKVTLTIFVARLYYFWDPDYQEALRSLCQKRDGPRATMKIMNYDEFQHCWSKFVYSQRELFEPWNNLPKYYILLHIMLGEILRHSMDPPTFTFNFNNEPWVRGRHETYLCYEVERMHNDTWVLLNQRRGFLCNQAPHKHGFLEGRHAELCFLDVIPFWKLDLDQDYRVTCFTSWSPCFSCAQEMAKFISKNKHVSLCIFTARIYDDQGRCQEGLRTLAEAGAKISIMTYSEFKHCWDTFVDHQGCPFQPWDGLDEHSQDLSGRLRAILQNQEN
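Read-out is eYFP fluorescence (Ex 488/Em 500-530) from Vif-expressing HeLa A3G-eYFP cells; more signal means A3G escaped Vif-mediated degradation. Cells plated overnight, compound pinned in, incubated overnight at 37 deg C.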
MCF10A rerep: A quantitative high throughput screen for small molecules that induce DNA re-replication in MCF 10a normal breast cells; MCF 10A DNA re-replication, Hoechst nuclear intensity, 48 h; Potency, µM (top dose mostly 46.1 µM), for inactives: at the highest dose activity, positive = re-replication, most hits filed as activators; hit rate 2.9% among 350,000; AID 624296, 2012; note: potency is the fitted concentration of half-maximal effect; % of control where 0% means no effect; nearly all actives have a fitted effect of over 50% in size
SW480 rereplic: A quantitative high throughput screen for small molecules that induce DNA re-replication in SW480 colon adenocarcinoma cells. AID 624297, 2012. SW480 DNA re-replication, Hoechst DNA content imaging, 48 h. Potency, µM (highest dose often 46.1 µM), for inactives: at the top dose re-replication activation, actives largely listed as activators. hit rate 1.8% among 340,000; note: potency is the fitted concentration of half-maximal effect; % of control where 0% means no effect; nearly all actives have a fitted effect of over 55% in size
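250 cells/well; 23 nL cpd via pin tool; 48 hr, 37 C, 5% CO2; Hoechst 40 min; imager read of total nuclear intensity, ex 405/em 500-530 nm.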
Giardia killer: Small Molecules that selectively kill Giardia lamblia: qHTS | Giardia lamblia trophozoite viability | activity change, % at 7.66 µM, hits read low | hit rate 0.15% among 340,000; in the data active = activity change below about -80%; inconclusive = between about -30% and that limit;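 note: parasites exposed to compound for two days anaerobically before the ATP read; % is set by controls: 0 for no effect and ±100 for the full control effect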
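Media and compound were dispensed first, then trophozoites at 100 cells/well; plates sat 48 hrs at 37 deg C without oxygen before ATP luminescence reagent was added and read after 15-30 min at room temperature.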
The depositor's hits bear a star; ? = inconclusive; . = no result shown; [ ] = dose if it differs, or a comment. Unless noted, calls come from the whole dose curve; as a rule, active = well fitted curve in the direction sought with a large enough effect; inconclusive = small, poorly fitted or top-dose-only effect, or another doubt; inactive = no such curve, though single readings can be large; an effect the other way counts as inactive or inconclusive.

SMILES	IL1B secr inh	Vif-APOBEC3F blk	Vif-A3G inh	MCF10A rerep	SW480 rereplic	Giardia killer
C/C(CC(c1ccccc1)c1c(O)c2ccccc2oc1=O)=N\NC(N)=S (configuration not stated)	32	-7%	0%	-31%	16µM*	-20
O=C(NCc1c(-n2cccc2)sc2c1CCCC2)Nc1cccc(C(F)(F)F)c1	.	?	-11%	.	.	.
Cn1c(N)c(Sc2ccccc2[N+](=O)[O-])c(=O)n(C)c1=O	-4	?	-1%	5%	-2%	0
C=CCn1c(O)c(C=NCCN2CCNCC2)c(=O)[nH]c1=O	9	-3%	0%	0%	-5%	2
Cc1c2ccncc2c(C)c2c1[nH]c1ccccc12	-79*	10µM*	?	5.8µM*	7.3µM*	13
CC1=Nc2ccccc2/C1=C/c1c(O)n(C)c(=O)[nH]c1=O	-103*	-23%	-5%	2%	-2%	-18
CCCCN(Cc1ccccc1)C1CCN(CCc2ccccc2)CC1	-65*	5%	1%	-2%	?	-11
CN1C(=O)C(=Cc2ccc(N3CCOCC3)o2)C(=O)N(C)C1=O	12	11µM*	-10%	?	-7%	1
COC(=O)C1=C(c2ccccc2OCc2ccccc2)C[C@@H]2CC[C@H]1N2C(=O)NC1CCN(Cc2ccccc2)CC1	-65*	4%	1%	?	-11%	32
Cc1ccccc1-n1c(O)c(/C=C/C=Nc2ccccc2)c(=O)[nH]c1=O	12	20µM*	0%	-73%	-9%	21
c1ccc(Nc2ccc3ccccc3c2)cc1	8	-11%	-5%	5%	-5%	6
C[C@@]12CCC(=O)C=C1C=C[C@H]1[C@H]3CC[C@](O)(CCC(=O)O)[C@]3(C)CC[C@@H]12	.	.	.	3%[20.6 µM]	-4%[20.6 µM]	.
COc1ccc(-n2c(/C=C\c3ccccc3F)nc3ccccc3c2=O)c(OC)c1	.	-1%	5%	.	.	.
N=C1c2ccccc2CN1c1ccc(F)c([N+](=O)[O-])c1	-99*	8%	0%	11%	-15%	-15
N=C1c2ccccc2CN1c1cccc([N+](=O)[O-])c1	11	2%	2%	1%	-6%	4
c1ccc(-c2[nH]c(-c3ccccc3)[n+](CC3CO3)c2-c2ccccc2)cc1 (configuration not stated)	-56*	-25%	-13%	13µM*	.	?
Cc1ccc(-c2cc(-c3ccc(C)cc3)[n+](-c3ccccc3)c(-c3ccc(C)cc3)c2)cc1	-99*	1%	-15%	?	?	3
Cc1cccc(N2C(=O)NC(=O)/C(=C\c3cc(C)n(-c4sc5c(c4C#N)CCCC5)c3C)C2=O)c1C	-138*	2%	-24%	21µM*	-29%	5
CCOC(=O)[C@]12Cc3cc4ccccc4cc3[C@H]1N(Cc1ccccc1)C(=O)c1ccccc12	-110*	.	.	.	.	.
Cc1ccc(NP(=O)(Oc2ccccc2F)Oc2ccccc2F)cc1	-20	-4%	-2%	18µM*	?	-1
CCCC(C)C1(CC)C(=O)NC(=S)NC1=O (configuration not stated)	.	.	.	-1%	1%	.
COc1cc(/C=C/c2nc3ccccc3c(=O)n2-c2ccccc2O)ccc1O	-66*	?	?	?	12%	-2
Cc1onc(-c2ccccc2Cl)c1C(=O)OCC(=O)c1ccc2c(c1)OCCO2	-21	-8%	2%	?	-9%	-9
c1ccc(-c2cc(-c3ccccc3)[n+](-c3ccccc3)c(-c3ccccc3)c2)cc1	-102*	9%	-5%	21%	-4%	29
O=C(CCl)c1ccc(O)c(O)c1	.	.	-11%	.	.	.
SMILES	IL1B secr inh	Vif-APOBEC3F blk	Vif-A3G inh	MCF10A rerep	SW480 rereplic	Giardia killer
COc1ccc(-c2nc(CN3C(=O)CN=C(c4ccccc4)c4ccccc43)c(C)o2)cc1	.	8%	-8%	.	.	.
Cc1ccc(-c2cc(-c3ccc(C)cc3)[n+](-c3ccc(C(=O)[O-])cc3)c(-c3ccc(C)cc3)c2)cc1	21	-9%	3%	?	-3%	-23
CCOC(=O)c1ccccc1C(=O)OCC	21	-13%	3%	12%	-54%	-14
CN1C(=O)[C@@H](NC(=O)c2cc3ccccc3[nH]2)N=C(c2ccccc2)c2ccccc21	.	.	.	-1%	?	.
COC(=O)C1=C(c2ccc(F)cc2F)C[C@@H]2CC[C@H]1N2C(=O)N1CCCC1	21	0%	-3%	16%	-4%	-3
COC(=O)C1=C(c2ccc(Cl)c(C(F)(F)F)c2)C[C@@H]2CC[C@H]1N2C(=O)N1CCCC1	-10	-5%	1%	?	8%	-17
CCc1ccc(CNCCc2c[nH]c3ccccc23)cc1	-52*	-3%	-1%	?	1%	-10

Source: PubChem (National Center for Advancing Translational Sciences (NCATS))
